Reference: publication PMC4336329 (PLoS ONE, 2015)
Screen size: about 310,000 compounds; about 2,200 (0.71%) showed an effect of 50% or more. Effects have a minus sign here. The sample as a whole holds a higher share of strong results than the screen did.

These compounds were tested against human ether-à-go-go-related gene (hERG) potassium channel (human, UniProt Q12809) (assay: primary screen, population patch clamp on CHO cells stably expressing hERG; higher = less effect of the substance).
human ether-à-go-go-related gene (hERG) potassium channel, sequence (Q12809 whole entry, looked up): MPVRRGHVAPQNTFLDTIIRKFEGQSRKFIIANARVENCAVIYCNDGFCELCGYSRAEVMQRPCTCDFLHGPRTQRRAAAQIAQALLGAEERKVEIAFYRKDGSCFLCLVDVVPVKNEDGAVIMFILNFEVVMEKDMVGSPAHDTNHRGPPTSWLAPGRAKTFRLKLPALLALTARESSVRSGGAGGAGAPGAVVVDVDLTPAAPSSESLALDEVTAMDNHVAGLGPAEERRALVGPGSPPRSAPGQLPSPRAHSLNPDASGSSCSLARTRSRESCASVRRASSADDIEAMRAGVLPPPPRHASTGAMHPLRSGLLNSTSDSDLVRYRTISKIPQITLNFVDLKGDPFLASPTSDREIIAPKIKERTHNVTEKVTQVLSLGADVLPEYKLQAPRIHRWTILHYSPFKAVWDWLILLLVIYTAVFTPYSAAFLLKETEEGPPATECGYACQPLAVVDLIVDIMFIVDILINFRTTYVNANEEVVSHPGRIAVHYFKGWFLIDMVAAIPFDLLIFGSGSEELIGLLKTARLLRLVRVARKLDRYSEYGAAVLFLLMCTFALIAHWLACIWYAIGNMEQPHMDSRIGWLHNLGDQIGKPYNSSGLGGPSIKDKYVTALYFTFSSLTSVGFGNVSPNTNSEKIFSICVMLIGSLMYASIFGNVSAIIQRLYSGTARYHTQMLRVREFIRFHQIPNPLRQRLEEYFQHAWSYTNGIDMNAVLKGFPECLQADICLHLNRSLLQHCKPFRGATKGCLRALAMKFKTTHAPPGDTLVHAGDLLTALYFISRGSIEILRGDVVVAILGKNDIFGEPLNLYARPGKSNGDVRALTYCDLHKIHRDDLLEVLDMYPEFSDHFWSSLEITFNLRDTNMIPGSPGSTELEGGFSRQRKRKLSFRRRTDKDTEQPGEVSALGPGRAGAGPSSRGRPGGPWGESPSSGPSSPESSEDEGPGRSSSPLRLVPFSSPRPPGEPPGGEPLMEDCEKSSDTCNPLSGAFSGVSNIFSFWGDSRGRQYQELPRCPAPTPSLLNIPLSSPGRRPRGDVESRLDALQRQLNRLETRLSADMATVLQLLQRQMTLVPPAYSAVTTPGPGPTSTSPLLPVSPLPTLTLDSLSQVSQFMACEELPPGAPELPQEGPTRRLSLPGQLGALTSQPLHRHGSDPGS

Row | SMILES | hERG current change (%, negative = inhibition) at 1uM
1 | C=CCC1c2cccc(C(=O)O)c2C(=O)N1c1cccc(C)c1 (stereo not shown) | 11.5%
2 | CC(=O)OC(C(=O)NC1CCCCC1)c1ccccc1 (stereo not shown) | 9.71%
3 | COc1cccc(CN2CC(C(=O)N3CCN(c4ccc(Cl)cc4)CC3)CCC2=O)c1 (stereo not shown) | -53.3%
4 | Cl.Clc1ccc(OCCCCN2CCc3ccccc3C2)cc1 | -8.64%
5 | CN(C)CCCOc1ccc2c(c1)Sc1ccccc1CC2=O.Cl | -53.3%
6 | Brc1ccccc1OCCCCN1CCCCC1 | -1.28%
7 | CCOc1ccc(-c2nc(CN3CCCCC3CCn3cccn3)c(C)o2)cc1 (stereo not shown) | -24.9%
8 | Cc1[nH]ccc(=O)c1OCc1c(F)cccc1Cl | 12.8%
9 | CCOC(=O)C1CCN(CC(O)COCc2ccc3c(c2)OCO3)CC1.Cl (stereo not shown) | 1.96%
10 | COc1ccc(C(=O)N/C(=C\c2ccccc2)C(=O)NC(CC(C)C)C(=O)O)cc1 (stereo not shown) | 21.4%
11 | C=CCn1c(SCC(=O)N2CCc3ccccc3C2)nc2sc(CC)cc2c1=O | 10.8%
12 | O=C(O)c1ccc(C[n+]2c(-c3ccccc3)csc2Nc2ccccc2)cc1.[Br-] | 8.98%
13 | Cn1cc(CC(=O)N2CCN(c3ccc(Cl)cc3)CC2)c2ccccc21 | -0.545%
14 | O=C(NC1CCN(Cc2ccccc2)CC1)C1CCN(S(=O)(=O)c2ccccc2)CC1 | 1.18%
15 | CCOc1ccc(C(C)=O)cc1CN1C(=O)NC2(CCCCCCC2)C1=O | -51.8%
16 | O=C1CC2(CCN(C(=O)c3ccccc3Cl)CC2)Oc2ccccc21 | -27.6%
17 | CCc1ccc(CN2CCC(n3nccc3NC(=O)c3ccccc3)CC2)o1 | -6.11%
18 | N=c1c2c(-c3ccccc3)c(-c3ccccc3)n(Cc3ccco3)c2ncn1CCCO | -34.5%
19 | O=S(=O)(c1cccs1)N1CN(C2CCCCC2)c2nc3ccccc3nc21 | 0.376%
20 | COc1cc2[nH]c(=O)n(CCC(=O)NCCCN3CCN(c4ccccc4F)CC3)c(=O)c2cc1OC | 0.776%
21 | Fc1cccc(Cc2noc(CN3CCOCC3)n2)c1 | 10.8%
22 | O=C1CCN(CCc2ccccc2)CCN1[C@H](COc1ccccc1)Cc1ccccc1 | -60.4%

Row | SMILES | hERG current change (%, negative = inhibition) at 1uM
23 | CC1CCCN(CC(=O)Nc2ccc(S(=O)(=O)N3CCCCCC3)cc2)C1 (stereo not shown) | -1.45%
24 | Cl.c1ccc(Cn2nnnc2CN2CCCC2)cc1 | 10.1%
25 | CC(=O)N1CCN(C(=O)C2(NC(=O)Nc3ccccc3Cl)CCCCC2)CC1 | 14.2%
26 | COc1ccc(CCNC(=O)C2CCN(Cc3nc(-c4ccccc4F)oc3C)CC2)cc1OC | -17.3%
27 | O=C(OCc1cc(=O)n2c(n1)sc1ccccc12)c1ccc(O)cc1O | 7.81%
28 | O=C(OCC(=O)N1CCCC1)c1c(Cl)ccc(Cl)c1Cl | 9.45%
29 | COc1ccc(/C=N/NC(=O)c2ccc(F)cc2)cc1CN1CCc2cc(OC)c(OC)cc2C1C (stereo not shown) | -99.1%
30 | COc1ccccc1C(=O)Nc1ccc2nc3n(c(=O)c2c1)CCCC3 | -2.02%
31 | O=C(C1CC(=O)N(c2ccc(F)cc2)C1)N1CCN(c2ccc(F)cc2)CC1 (stereo not shown) | -71.1%
32 | COc1ccc(-c2nnc3ccc(SCC(=O)N4CCCCC4)nn23)cc1OC | 6.34%
33 | COc1ccc(C(Nc2cc(C)ccn2)c2ccc3ccc(C)nc3c2O)cc1 (stereo not shown) | 4.46%
34 | Cc1cc(C(=O)NC2CC(C)(C)Cc3c2cnn3-c2cccc(F)c2)nn1C (stereo not shown) | 9.79%
35 | COc1ccc(C2CC(c3cccc(OC)c3OC)n3nnnc3N2)cc1 (stereo not shown) | -4.26%
36 | CCOc1ccc(C(=O)N2CCCN(C(=O)c3ccc(OCC)cc3)CC2)cc1 | -69.3%
37 | COC(=O)c1ccc(C(=O)NC2CC(C)(C)Cc3c2cnn3-c2ccc(F)cc2)nc1 (stereo not shown) | -0.769%
38 | Cc1c(C(=O)NCCCN2CCOCC2)sc2nc(-c3ccc(F)cc3)cn12 | -16.8%
39 | CCOc1ccc(-n2c(SCc3ccc(C#N)cc3)nnc2-c2cccnc2)cc1 | -65.1%
40 | Cc1cc2c(cc1C)[n+](C)cn2CC(O)COCC1CC=CCC1.[I-] (stereo not shown) | 11%
41 | COc1ccc(C(=O)NC2CC2)cc1OC1CCN(Cc2cc(C)c(C)cc2C)CC1 | -74.1%
42 | Cc1ccc(C2=NN(CCC(=O)NCCCN3CCOCC3)C(=O)CC2)cc1 | -9.94%
43 | COCCCNC(=O)CC(C)c1ccccc1 (stereo not shown) | 8.27%
44 | COC(=O)c1cn(NC(=O)C2CCCO2)c(=O)c2ccccc12 (stereo not shown) | 14.6%

Row | SMILES | hERG current change (%, negative = inhibition) at 1uM
45 | CCN(CC(=O)Nc1ccccc1C(F)(F)F)C(=O)CCS(=O)(=O)c1ccc(Cl)cc1 | 9.68%
46 | Fc1ccc(CSc2ccc3nnc(-c4ccccn4)n3n2)cc1 | -92.9%
47 | C[C@@H](C(=O)OCC(=O)NCCc1ccc(S(N)(=O)=O)cc1)N1C(=O)C2CCCCC2C1=O (stereo partly shown) | 12%
48 | Cl.Clc1ccc(-c2ccc(CNCc3ccccn3)o2)cc1 | -5.94%
49 | Nc1nc(CN2CCN(C(c3ccccc3)c3ccccc3)CC2)nc(Nc2ccccc2)n1 | 10.2%
50 | CS(=O)(=O)Nc1ccc(C2=NN(S(=O)(=O)c3ccc(F)cc3)C(c3ccco3)C2)cc1 (stereo not shown) | -15.6%
51 | Cc1ccc2nc3c(cc(C(=O)NCc4ccco4)c(=N)n3C3CCCC3)c(=O)n2c1 | -83.2%
52 | Cc1cc(Br)cc2c1N(C)C(=O)C2(c1ccc(O)cc1)c1ccc(O)cc1 | 12%
53 | CCOC(=O)c1ccc(NS(=O)(=O)c2ccc3oc(=O)[nH]c3c2)cc1 | 7.04%
54 | CN1CCCc2cc3c(C(F)(F)F)cc(=O)oc3nc21 | 14.3%
55 | COc1ccc(N(C(=O)Cc2cccs2)C(C(=O)NC2CCCCC2)c2cccn2C)cc1 (stereo not shown) | 9.18%
56 | Cc1cc(C)nc(SCC(=O)N(C)CC(=O)Nc2c(Cl)cccc2Cl)n1 | 7.52%
57 | COc1ccc(C2=NOC(C(=O)N3CCN(C(=O)c4ccco4)CC3)C2)cc1OC (stereo not shown) | 15.8%
58 | COCCCN(Cc1ccco1)C(=O)Cn1ncc2c([nH]c3ccccc32)c1=O | -5.46%
59 | Cc1oc(-c2ccc(Cl)cc2)nc1CN1CCCC(C(=O)N2CCOCC2)C1 (stereo not shown) | -32.9%
60 | O=[N+]([O-])c1ccc(NC2CCN(Cc3ccccc3)CC2)c([N+](=O)[O-])c1 | -60%
61 | CCOc1ccc(C2c3c(oc4cc(C)c(C)cc4c3=O)C(=O)N2CCCN(C)C)cc1OC (stereo not shown) | 4.1%
62 | CC1CCCC(C)N1c1nnc(N)s1 (stereo not shown) | 10.6%
63 | Cc1cc(C)cc(NC(=S)NC2CC3CCCC(C2)N3C2CCCC2)c1 (stereo not shown) | -52.3%
64 | COc1ccc(OCCN2CCN(C(=O)c3ccc(OC)cc3)CC2)cc1 | -90.6%
